Activity calls are given as the source filed them.
Key:
[1] = small molecules captured by biotinylated probe aFSTL3 – biochemical, small-molecule microarray, fluorescence 635/667, stem cell growth factor project, primary screen (AID 1064); details: higher = more signal;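 further: measures binding of the biotinylated anti-FSTL3 antibody to printed compounds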
[2] = binders from COS7 lysate, DM2A8 probe, primary screen, torsin A project, cell lysate, small-molecule microarray, fluorescence 635/667 (AID 1065); details: higher = more signal, COS7 lysate expressing mutant human TOR1A
[3] = small molecules captured by biotinylated probe aFGF2 – biochemical, small-molecule microarray, fluorescence 635/667, stem cell growth factor project, primary screen (AID 1067); details: higher = more signal;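 further: measures binding of biotinylated aFGF2 protein to printed compounds on slides; z-score merges feature fluorescence and signal-to-noise across triplicate slides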
[4] = small molecules captured by biotinylated probe aFGF10 – biochemical, small-molecule microarray, fluorescence 635/667, stem cell growth factor project, primary screen (AID 1071); details: higher = more signal;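 further: score merges 667 nm spot intensity and signal to noise from triplicate slides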
[5] = target: Neurogenic locus notch homolog protein 2 (Homo sapiens) (UniProt Q04721); experiment: small molecules binding Notch2 protein – biochemical, small-molecule microarray, 635 nm fluorescence, stem cell growth factors, primary screen (AID 1073); details: higher = more signal
Neurogenic locus notch homolog protein 2 (Homo sapiens), sequence (Q04721 whole entry, looked up, canonical isoform): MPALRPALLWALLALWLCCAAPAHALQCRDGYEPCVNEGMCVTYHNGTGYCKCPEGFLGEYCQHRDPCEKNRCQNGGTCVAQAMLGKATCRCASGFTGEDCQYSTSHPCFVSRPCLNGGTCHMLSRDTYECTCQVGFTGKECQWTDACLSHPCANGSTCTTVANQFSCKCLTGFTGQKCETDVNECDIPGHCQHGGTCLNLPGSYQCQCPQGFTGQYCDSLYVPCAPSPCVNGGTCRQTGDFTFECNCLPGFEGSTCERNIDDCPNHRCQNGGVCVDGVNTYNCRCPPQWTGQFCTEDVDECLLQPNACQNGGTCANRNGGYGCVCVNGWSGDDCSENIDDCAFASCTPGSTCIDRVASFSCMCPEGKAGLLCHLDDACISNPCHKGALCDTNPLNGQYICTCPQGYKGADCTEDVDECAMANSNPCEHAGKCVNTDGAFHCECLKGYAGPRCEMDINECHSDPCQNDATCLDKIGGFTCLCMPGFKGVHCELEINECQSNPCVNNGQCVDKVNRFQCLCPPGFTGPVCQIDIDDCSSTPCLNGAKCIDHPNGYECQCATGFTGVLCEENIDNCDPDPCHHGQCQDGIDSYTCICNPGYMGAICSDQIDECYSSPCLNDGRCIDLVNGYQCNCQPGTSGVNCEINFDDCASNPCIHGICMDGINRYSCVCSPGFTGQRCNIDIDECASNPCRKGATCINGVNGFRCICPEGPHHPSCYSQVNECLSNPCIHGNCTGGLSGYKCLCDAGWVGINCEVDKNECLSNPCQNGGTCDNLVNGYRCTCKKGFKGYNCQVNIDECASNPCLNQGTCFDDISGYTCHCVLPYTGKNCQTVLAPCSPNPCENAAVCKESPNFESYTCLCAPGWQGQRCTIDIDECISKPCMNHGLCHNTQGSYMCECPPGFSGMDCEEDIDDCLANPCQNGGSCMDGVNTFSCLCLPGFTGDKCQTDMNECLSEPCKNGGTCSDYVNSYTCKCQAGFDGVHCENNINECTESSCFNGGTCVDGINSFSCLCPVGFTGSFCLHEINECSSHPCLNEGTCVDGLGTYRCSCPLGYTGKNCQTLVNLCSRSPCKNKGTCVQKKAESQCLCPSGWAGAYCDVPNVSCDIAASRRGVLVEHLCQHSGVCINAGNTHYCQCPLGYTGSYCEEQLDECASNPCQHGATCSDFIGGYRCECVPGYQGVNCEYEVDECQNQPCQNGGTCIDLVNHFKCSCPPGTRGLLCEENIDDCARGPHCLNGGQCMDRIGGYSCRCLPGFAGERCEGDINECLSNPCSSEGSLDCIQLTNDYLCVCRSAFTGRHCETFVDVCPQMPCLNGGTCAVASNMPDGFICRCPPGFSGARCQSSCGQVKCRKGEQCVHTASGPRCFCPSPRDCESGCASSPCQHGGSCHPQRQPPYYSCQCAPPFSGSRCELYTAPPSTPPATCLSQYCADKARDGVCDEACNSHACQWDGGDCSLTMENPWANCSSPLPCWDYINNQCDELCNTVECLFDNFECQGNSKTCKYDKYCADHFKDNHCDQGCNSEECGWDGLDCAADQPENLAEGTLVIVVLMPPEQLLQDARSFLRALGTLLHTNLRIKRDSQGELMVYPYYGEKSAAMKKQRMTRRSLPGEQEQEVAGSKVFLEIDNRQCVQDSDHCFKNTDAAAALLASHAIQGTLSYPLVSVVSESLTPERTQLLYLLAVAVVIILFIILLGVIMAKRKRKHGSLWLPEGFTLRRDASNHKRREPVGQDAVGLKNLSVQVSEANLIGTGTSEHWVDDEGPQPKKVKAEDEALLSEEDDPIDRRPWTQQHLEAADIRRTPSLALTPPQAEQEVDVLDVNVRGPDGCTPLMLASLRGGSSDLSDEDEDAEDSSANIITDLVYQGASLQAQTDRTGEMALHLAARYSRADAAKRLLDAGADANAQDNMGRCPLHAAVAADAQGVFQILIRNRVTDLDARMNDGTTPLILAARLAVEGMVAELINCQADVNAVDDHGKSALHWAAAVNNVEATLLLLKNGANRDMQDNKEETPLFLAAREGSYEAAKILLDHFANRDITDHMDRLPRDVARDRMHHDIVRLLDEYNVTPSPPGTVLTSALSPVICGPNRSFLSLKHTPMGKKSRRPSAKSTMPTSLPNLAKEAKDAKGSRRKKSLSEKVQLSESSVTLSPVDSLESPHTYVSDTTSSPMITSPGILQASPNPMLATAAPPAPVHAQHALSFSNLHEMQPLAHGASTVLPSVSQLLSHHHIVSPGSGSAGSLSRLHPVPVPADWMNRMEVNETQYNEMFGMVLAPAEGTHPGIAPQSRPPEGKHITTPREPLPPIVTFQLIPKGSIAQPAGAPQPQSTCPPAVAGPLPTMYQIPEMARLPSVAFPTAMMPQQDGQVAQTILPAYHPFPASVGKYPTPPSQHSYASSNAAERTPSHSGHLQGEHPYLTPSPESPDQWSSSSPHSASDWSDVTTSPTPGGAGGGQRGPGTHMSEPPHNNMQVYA

[6] = target: Pro-neuregulin-1, membrane-bound isoform (Homo sapiens) (UniProt Q02297); experiment: small molecules binding neuregulin-1 protein – biochemical, small-molecule microarray, fluorescence 635/667, psychiatric disease protein project, primary screen (AID 1075); details: NRG1 binding, 635 nm fluorescence, higher = more signal;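 further: score combines 667 nm spot fluorescence with signal to noise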
Pro-neuregulin-1, membrane-bound isoform (Homo sapiens), sequence (Q02297 whole entry, looked up, the tested form may be a part, canonical isoform): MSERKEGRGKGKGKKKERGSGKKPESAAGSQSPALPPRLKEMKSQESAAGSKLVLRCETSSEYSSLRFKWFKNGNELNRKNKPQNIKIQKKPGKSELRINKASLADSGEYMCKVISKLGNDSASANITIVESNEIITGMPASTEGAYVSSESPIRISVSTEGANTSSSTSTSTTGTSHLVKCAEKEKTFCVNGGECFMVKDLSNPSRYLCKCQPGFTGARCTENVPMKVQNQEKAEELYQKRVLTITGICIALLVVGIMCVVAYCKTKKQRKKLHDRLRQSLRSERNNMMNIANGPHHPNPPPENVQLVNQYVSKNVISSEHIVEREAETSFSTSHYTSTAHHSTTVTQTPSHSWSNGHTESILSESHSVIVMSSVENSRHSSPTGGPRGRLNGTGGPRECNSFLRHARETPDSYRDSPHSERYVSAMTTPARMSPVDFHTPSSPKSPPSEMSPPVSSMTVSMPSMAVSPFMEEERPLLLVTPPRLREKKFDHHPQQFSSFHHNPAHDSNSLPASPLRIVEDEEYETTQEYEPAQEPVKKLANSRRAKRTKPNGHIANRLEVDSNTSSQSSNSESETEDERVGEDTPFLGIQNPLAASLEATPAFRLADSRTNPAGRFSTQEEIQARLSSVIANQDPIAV

[7] = test system: Neuregulin-1 EGF-like domain; experiment: small molecules binding NRG1 EGF domain – biochemical, small-molecule microarray, 635 nm fluorescence, primary screen (AID 1081); details: higher = more signal;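 further: binding of the protein to compounds printed on small-molecule microarray slides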
[8] = FRG1 expression reporter modulators in myotubes – cell-based, C2C12 myotubes, firefly/Renilla luciferase, luminescence, FRG1 inhibition for FSHD, primary screen (AID 1084); details: FRG1 promoter luciferase, higher = more signal, called active from +8 up or from −8 down
[9] = small molecules captured by biotinylated probe aFST – biochemical, small-molecule microarray, fluorescence 635/667, stem cell growth factor project, primary screen (AID 1086); details: higher = more signal;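 further: score merges 667 nm fluorescence with signal-to-noise of each printed compound spot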
[10] = binders of probe aHhip on microarray, primary screen, stem cell growth factor project, biochemical, small-molecule microarray, fluorescence 635/667 (AID 1087); details: higher = more signal;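 further: score merges spot fluorescence at 667nm with spot signal to noise ratio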
[11] = test system: PRMT1 (protein arginine N-methyltransferase 1); experiment: small molecules binding arginine methyltransferase PRMT1 – biochemical, small-molecule microarray, 635 nm fluorescence, primary screen (AID 1088); details: higher = more signal;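 further: binding of Prmt1 protein to compounds spotted on small-molecule microarray slides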
[12] = growth effects on S. cerevisiae YJM789 – YJM789 clinical isolate, OD600, 24 h, basal, primary screen (AID 1089); details: higher = more signal, called active from +8 up or from −8 down;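 further: growth of clinical yeast isolate S. cerevisiae YJM 789 seeded 1000 cells per well; test concentration not given here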
[13] = S. pombe growth modifiers, basal conditions – strain 972, OD600, 24 h, no modulator, primary screen (AID 1090);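 further: basal condition with compound alone and no growth modifier present; test concentration not given here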; details: S. pombe 972 growth, higher = more signal, called active from +8 up or from −8 down
[14] = budding yeast growth modifiers under rapamycin – strain BY4716, OD600, 96 h, primary screen (AID 1091); further: test concentration not given here; details: S. cerevisiae BY4716 + rapamycin, higher = more signal, called active from +8 up or from −8 down
[15] = target: Torsin-1A-interacting protein 2 (Homo sapiens) (UniProt Q8NFQ8); experiment: small molecules binding lysate-expressed LULL1 – cell lysate, human LULL1 lysate, 635/667 nm fluorescence, primary screen (AID 1092); details: small-molecule microarray, hLULL1 lysate binding, 635 nm fluorescence; higher = more signal;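 further: probe is lysate of COS7 cells overexpressing human LULL1; score merges per-feature 667 nm fluorescence with signal-to-noise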
Torsin-1A-interacting protein 2 (Homo sapiens), sequence (Q8NFQ8 whole entry, looked up): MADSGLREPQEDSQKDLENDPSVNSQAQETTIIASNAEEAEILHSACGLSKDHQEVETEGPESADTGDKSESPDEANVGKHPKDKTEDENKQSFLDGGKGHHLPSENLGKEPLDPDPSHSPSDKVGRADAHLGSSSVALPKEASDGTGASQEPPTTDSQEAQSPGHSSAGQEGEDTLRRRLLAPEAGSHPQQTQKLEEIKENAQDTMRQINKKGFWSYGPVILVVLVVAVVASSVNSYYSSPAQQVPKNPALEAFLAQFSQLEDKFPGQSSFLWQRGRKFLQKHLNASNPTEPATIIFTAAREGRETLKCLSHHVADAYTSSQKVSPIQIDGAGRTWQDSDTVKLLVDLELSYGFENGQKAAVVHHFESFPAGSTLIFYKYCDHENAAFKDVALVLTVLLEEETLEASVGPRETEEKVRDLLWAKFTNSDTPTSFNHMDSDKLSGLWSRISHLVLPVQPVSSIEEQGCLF

[16] = optical density change of DRC41 E. coli – strain DRC41, OD650, 24 h, E. coli filamentation project, primary screen (AID 1093);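 further: MC1000 strain lacking acrAB efflux and sulA so SOS filamentation is blocked; test concentration not given here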; details: E. coli DRC41 growth, higher = more signal, called active from +8 up or from −8 down
[17] = probe aLefty2 binding to arrayed compounds – biochemical, biotinylated probe, 635/667 nm fluorescence, primary screen (AID 1094); details: small-molecule microarray, higher = more signal;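 further: score merges spot fluorescence near 667 nm with spot signal-to-noise ratio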
[18] = test system: Noggin (protein binding on small-molecule microarray); experiment: small molecules binding Noggin protein – biochemical, 635/667 nm fluorescence, primary screen (AID 1095); details: 635 nm fluorescence, higher = more signal;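 further: score merges 667 nm feature fluorescence with signal to noise over triplicate slides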
[19] = target: Neurogenic locus notch homolog protein 3 (Homo sapiens) (UniProt Q9UM47); experiment: small molecules binding NOTCH3 protein – biochemical, 635/667 nm fluorescence, primary screen (AID 1096); details: small-molecule microarray, 635 nm fluorescence, higher = more signal
[20] = probe aEGFR binding to arrayed compounds – biochemical, biotinylated probe, 635/667 nm fluorescence, primary screen (AID 1097); details: small-molecule microarray, higher = more signal;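 further: probe is a biotinylated anti-EGFR antibody binding compounds printed on slides; score combines fluorescence near 667 nm and signal to noise of each spot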

Compound: CCOC(=O)C[C@H]1[C@H](OC(=O)c2cc3ccccc3oc2=O)[C@@H](NC(=O)c2ccc3ccccc3n2)c2cc(OCCCO)ccc2N1C(=O)c1ccc2ccccc2n1
- composite z-score [1]: 1.37
- composite z-score [2]: 0.14
- composite z-score [3]: -0.0342
- composite z-score [4]: 0.936
- composite z-score [5]: 0.114
- composite z-score [6]: -0.0114
- composite z-score [7]: 1.06
- z-score [8]: -0.21 (inactive)
- composite z-score [9]: 0.787
- composite z-score [10]: 0.177
- composite z-score [11]: 0.295
- z-score [12]: -0.157 (inactive)
- z-score [13]: 0.291 (inactive)
- z-score [14]: -0.273 (inactive)
- composite z-score [15]: 0.648
- z-score [16]: 1.5 (inactive)
- composite z-score [17]: -0.0773
- composite z-score [18]: 1.03
- composite z-score [19]: 1.12
- composite z-score [20]: 0.183

Compound: CCOC(=O)C[C@H]1[C@H](OC(=O)Cc2ccc3c(c2)OCO3)[C@@H](NC(=O)c2ccccc2)c2cc(OCCCO)ccc2N1C(=O)c1ccccc1
- composite z-score [1]: -0.23
- composite z-score [2]: 0.122
- composite z-score [3]: -0.0687
- composite z-score [4]: 0.346
- composite z-score [5]: 0.228
- composite z-score [6]: -0.109
- composite z-score [7]: 0.895
- z-score [8]: -1.73 (inactive)
- composite z-score [9]: 0.0452
- composite z-score [10]: -0.0237
- composite z-score [11]: 0.267
- z-score [12]: -0.0172 (inactive)
- z-score [13]: -0.462 (inactive)
- z-score [14]: 0.205 (inactive)
- composite z-score [15]: 1.27
- z-score [16]: 1.48 (inactive)
- composite z-score [17]: -0.166
- composite z-score [18]: 0.53
- composite z-score [19]: 0.713
- composite z-score [20]: -0.125

Compound: COCCOC(=O)N1C(=O)[C@@]2(c3cc(C#CCNC(N)=O)ccc31)[C@H](C(N)=O)[C@H]1C(=O)O[C@H](c3ccccc3)[C@H](c3ccccc3)N1[C@@H]2c1ccc(OCCO)cc1
- composite z-score [1]: -0.147
- composite z-score [2]: 0.0525
- composite z-score [3]: -0.0139
- composite z-score [4]: 0.309
- composite z-score [5]: 1.16
- composite z-score [6]: 0.564
- composite z-score [7]: 0.342
- z-score [8]: 1.34 (inactive)
- composite z-score [9]: 0.459
- composite z-score [10]: -0.0427
- composite z-score [11]: 1.55
- z-score [12]: 0.517 (inactive)
- z-score [13]: 0.0121 (inactive)
- z-score [14]: 1.98 (inactive)
- composite z-score [15]: 1.53
- z-score [16]: -0.27 (inactive)
- composite z-score [17]: -0.0054
- composite z-score [18]: 1.23
- composite z-score [19]: 1.07
- composite z-score [20]: -0.0085

Compound: CCCCC(CC)C(O)C1C=CC2C(=O)NC(=O)C2N1Nc1ccccn1 (stereo not given)
- composite z-score [1]: -0.252
- composite z-score [2]: -0.14
- composite z-score [3]: -0.0005
- composite z-score [4]: 0.207
- composite z-score [5]: 1.41
- composite z-score [6]: 1.38
- composite z-score [7]: 0.879
- z-score [8]: 1.54 (inactive)
- composite z-score [9]: 0.245
- composite z-score [10]: 0.204
- composite z-score [11]: 1.34
- z-score [12]: 0.601 (inactive)
- z-score [13]: 0.764 (inactive)
- z-score [14]: 0.722 (inactive)
- composite z-score [15]: 2.74
- z-score [16]: -0.828 (inactive)
- composite z-score [17]: -0.11
- composite z-score [18]: 0.0732
- composite z-score [19]: 1.1
- composite z-score [20]: -0.119

Compound: COCCOC(=O)N1C(=O)[C@@]2(c3cc(C#CCC(C(=O)OC)C(=O)OC)ccc31)[C@H](C(=O)N1CCCCCCC1)[C@H]1C(=O)O[C@H](c3ccccc3)[C@H](c3ccccc3)N1[C@@H]2c1ccc(O)cc1
- composite z-score [1]: 2.64
- composite z-score [2]: 0.745
- composite z-score [3]: 0.146
- composite z-score [4]: 0.344
- composite z-score [5]: 1.26
- composite z-score [6]: 1.33
- composite z-score [7]: 1.25
- z-score [8]: 0.741 (inactive)
- composite z-score [9]: 2.37
- composite z-score [10]: 0.801
- composite z-score [11]: 1.49
- z-score [12]: 0.405 (inactive)
- z-score [13]: -0.866 (inactive)
- z-score [14]: 1.15 (inactive)
- composite z-score [15]: 3.19
- z-score [16]: 1.04 (inactive)
- composite z-score [17]: 1.06
- composite z-score [18]: 1.37
- composite z-score [19]: 1.07
- composite z-score [20]: 0.456

Compound: C#CCOC(=O)N[C@H](C=CCCCC)c1ccccc1
- composite z-score [1]: 0.209
- composite z-score [2]: 0.108
- composite z-score [3]: 0.0934
- composite z-score [4]: 0.239
- composite z-score [5]: 1.33
- composite z-score [6]: 2.33
- composite z-score [7]: 1.31
- z-score [8]: -0.237 (inactive)
- composite z-score [9]: 0.129
- composite z-score [10]: 0.382
- composite z-score [11]: -0.893
- z-score [12]: 0.126 (inactive)
- z-score [13]: -0.091 (inactive)
- z-score [14]: 0.0673 (inactive)
- composite z-score [15]: 2.96
- z-score [16]: 0.392 (inactive)
- composite z-score [17]: 0.148
- composite z-score [18]: -0.373
- composite z-score [19]: -0.404
- composite z-score [20]: 0.0082

Compound: CC(C)CNC(=O)[C@@]1(c2ccc([N+](=O)[O-])cc2)CC(=O)N(C(C)C)[C@@H]1c1ccc(CO)cc1
- composite z-score [1]: 0.722
- composite z-score [2]: -0.187
- composite z-score [3]: -0.137
- composite z-score [4]: -0.138
- composite z-score [5]: -0.205
- composite z-score [6]: 1.95
- composite z-score [7]: 0.55
- z-score [8]: -0.696 (inactive)
- composite z-score [9]: -0.761
- composite z-score [10]: -0.0252
- composite z-score [11]: 0.808
- z-score [12]: -0.655 (inactive)
- z-score [13]: -0.182 (inactive)
- z-score [14]: -0.812 (inactive)
- composite z-score [15]: 2.03
- z-score [16]: 0.738 (inactive)
- composite z-score [17]: -0.147
- composite z-score [18]: -0.641
- composite z-score [19]: -0.143
- composite z-score [20]: -0.13

Compound: CC(C)CCC[C@@H](C)[C@H]1CC[C@@]2(C)C3=C(CC[C@]12C)[C@@]1(C)CC[C@H](OC(=O)C(C)(C)C)C(C)(C)C1CC3 (stereo not given in full)
- composite z-score [1]: -0.441
- composite z-score [2]: 0.39
- composite z-score [3]: -0.0609
- composite z-score [4]: 0.298
- composite z-score [5]: 0.575
- composite z-score [6]: -0.036
- composite z-score [7]: 0.307
- z-score [8]: -0.987 (inactive)
- composite z-score [9]: 0.0166
- composite z-score [10]: -0.0296
- composite z-score [11]: 0.475
- z-score [12]: -3.55 (inactive)
- z-score [13]: -2.59 (inactive)
- z-score [14]: -2.18 (inactive)
- composite z-score [15]: 0.0236
- z-score [16]: 0.768 (inactive)
- composite z-score [17]: -0.212
- composite z-score [18]: 0.57
- composite z-score [19]: 0.571
- composite z-score [20]: -0.0549

Compound: COc1cc(C(O)C2C=CC3C(=O)NC(=O)C3N2Nc2ccc(Cl)cc2Cl)cc(OC)c1OC (stereo not given)
- composite z-score [1]: 0.223
- composite z-score [2]: -1.1
- composite z-score [3]: 0.0461
- composite z-score [4]: 0.476
- composite z-score [5]: 1.63
- composite z-score [6]: 1.72
- composite z-score [7]: 1.21
- z-score [8]: 1.15 (inactive)
- composite z-score [9]: 1.7
- composite z-score [10]: 0.203
- composite z-score [11]: 1.18
- z-score [12]: -12.3 (active)
- z-score [13]: -1.57 (inactive)
- z-score [14]: 0.27 (inactive)
- composite z-score [15]: 3.27
- z-score [16]: -0.66 (inactive)
- composite z-score [17]: 0.162
- composite z-score [18]: 0.049
- composite z-score [19]: 1.09
- composite z-score [20]: 0.114

Compound: COCCOC(=O)N1C(=O)[C@@]2(c3cc(C#CCCO)ccc31)[C@H](C(=O)NC[C@H](O)c1ccccc1)[C@H]1C(=O)O[C@H](c3ccccc3)[C@H](c3ccccc3)N1[C@@H]2c1ccccc1OCCO
- composite z-score [1]: -0.0841
- composite z-score [2]: 0.284
- composite z-score [3]: -0.0048
- composite z-score [4]: 0.486
- composite z-score [5]: 1.48
- composite z-score [6]: 0.96
- composite z-score [7]: 1.31
- z-score [8]: -0.154 (inactive)
- composite z-score [9]: 0.62
- composite z-score [10]: -0.0994
- composite z-score [11]: 1.53
- z-score [12]: 1.06 (inactive)
- z-score [13]: 0.578 (inactive)
- z-score [14]: 2.4 (inactive)
- composite z-score [15]: 2.62
- z-score [16]: 0.636 (inactive)
- composite z-score [17]: -0.0437
- composite z-score [18]: 1.42
- composite z-score [19]: 1.07
- composite z-score [20]: 0.13

Source: PubChem BioAssay
